This passage reports composite z-score results from PubChem BioAssay.

The test deals with PRMT1 (protein arginine N-methyltransferase 1). As to the kind of experiment: PRMT1 binders on small-molecule microarrays, primary screen, biochemical, small-molecule microarray, 635 nm fluorescence (AID 1088).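 Further: binding of Prmt1 protein to compounds spotted on small-molecule microarray slides.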 The note with it: small-molecule microarray binding, higher = more signal.
Turning to `O=C(CCCCCCC(=O)Nc1ccccc1)N/N=C/c1ccccc1`, the composite z-score was -0.998.

`CCOC(=O)C[C@H]1[C@H](OC(=O)Cc2ccc3c(c2)OCO3)[C@@H](NC(=O)C2CCCCC2)c2cc(OCCCO)ccc2N1C(=O)c1ccc2ccccc2n1` came in with a composite z-score of 0.688.

As to `O=C(NC1CC1)[C@@H]1c2ccccc2C(=O)N(Cc2ccccc2)[C@H]1c1ccc(CO)cc1`, the composite z-score came to 0.449.

The molecule `NC(N)=NCc1cn(CCc2c[nH]c3ccccc23)nn1` yielded a composite z-score of 0.974.

`COCCCNC(=O)[C@@]1(Sc2ccc(C)cc2)CC(=O)N(Cc2cc(C(F)(F)F)cc(C(F)(F)F)c2)[C@@H]1c1ccc(CO)cc1` yielded a composite z-score of 1.54.

The molecule `O=C1O[C@@H](c2ccccc2)[C@@H](c2ccccc2)N2[C@@H](c3ccc(O)cc3)[C@]3(C(=O)Nc4ccc(C#CC5=CCCCC5)cc43)[C@@H](C(=O)N3CCN(c4ncccn4)CC3)[C@H]12` showed a composite z-score of 1.55.

As for `COCCOC(=O)N1C(=O)[C@@]2(c3cc(C#CC4=CCCCC4)ccc31)[C@H](c1ccccc1OCCO)N1[C@H](c3ccccc3)[C@H](c3ccccc3)OC(=O)[C@H]1[C@@H]2C(=O)N1CCc2cc(OC)c(OC)cc2C1`, the composite z-score was determined as 1.55.

The molecule `CC[C@H]1C2=C3C(CC[C@H]4C(OCc5ccc(F)cc5C(F)(F)F)OC[C@](C)([C@@H]34)N(C(=O)OC(C)(C)C)C2)C2COC(=O)OCC21` (stereo not given in full) displayed a composite z-score of 0.254.

As for `CO[C@H]1O[C@H](CO)[C@@H](OC(=O)Nc2ccccc2-c2ccccc2)[C@H](OC(=O)Nc2ccc3c(c2)OCO3)[C@@H]1OC(=O)Nc1ccc2c(c1)OCO2`, the composite z-score is 1.53.

The molecule `COCCCNC(=O)[C@@]1(Sc2ccc(C)cc2)CC(=O)N(C2Cc3ccccc3C2)[C@@H]1c1ccc(CO)cc1I` had a composite z-score of -0.649.
